# In the library only some 1.2% were active in any assay of this set; here they are far more common.
# pAkt inh – inhibitors of Akt phosphorylation | hit rate 0.32% among 360,000 | AID 651550 | activity change, % for hits at 50 µM | Neuro2A IGF-stimulated pAkt S473 HTRF, 20 min; active compounds read low; in the data active = activity change below about -80%; inconclusive = mostly about -51% to -80%; also: % is scaled to controls: 0 for no effect and ±100 for the full control effect
#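 Neuro2A cells in DMEM with 0.5% FBS, overnight at 37 deg C, given compound at single 50 µM final, then IGF (6 nM final) for 20 min at 37 deg C. Lysed; phospho-Akt Ser473 by HTRF after 24 h, 665/615 ratio.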
# gsp agonist – gsp mutant agonism | gsp mutant cells, cAMP HTRF, 30 min | Potency, µM (doses to about 76.9 µM), inactives show at the top dose activation (cAMP increase), most hits filed as activators | hit rate 0.13% among 340,000 | AID 624287; active = well fitted activation curve with a large enough effect; inconclusive = small, poorly fitted or top-dose-only effect, or another doubt; inactive = no such curve, though single readings can be large or run the other way; cell line not stated here;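 also: phosphodiesterase inhibitor Ro 20-1724 added with compounds to block cAMP breakdown; potency is read from the fitted curve at half-maximal effect; nearly all actives have a fitted effect of over 60% in size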
#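 Cells in DMEM/10% FBS with G418 were pretreated with compounds in DMSO plus […] (300 uM stock) for 30 min at 37C. cAMP was measured by HTRF (cAMP-d2 plus anti-cAMP antibody-K) after 30 min at room temperature.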
# gsp antag – antagonists of gsp mutant (McCune-Albright syndrome). AID 624288. gsp-mutant cells, cAMP HTRF, 30 min. hit rate 0.4% among 340,000. Potency, µM (series often up to 76.9 µM), without a hit: top-dose activity change, negative = inhibition, hits mostly inhibitors; calls by dose curve; cell line not stated here;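 also: intracellular cAMP measured with PDE inhibitor Ro 20-1724 present during compound exposure; potency is read from the fitted curve at half-maximal effect; % is scaled to controls: 0 for no effect and ±100 for the full control effect; nearly all actives have a fitted effect of over 65% in size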
#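 HTRF cAMP measurement after 30 min RT detection following 30 min, 37C compound treatment alongside […] (added as 300 uM solution) in G418-selected cells seeded at 2000/well and grown 16–24 h.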
# RXFP1 ag – RXFP1 (human) receptor agonism; AID 2676; HEK293T-RXFP1 cAMP TR-FRET, 30 min; response scale: percent of porcine relaxin response, buffer zero; Q9HBX9; hit rate 0.3% among 370,000; Potency, µM (doses to about 57.5 µM), without a hit: top-dose activation, hits mostly activators; active = well fitted activation curve with a large enough effect; inconclusive = small, poorly fitted or top-dose-only effect; also: potency is read from the fitted curve at half-maximal effect; % is scaled to controls: 0 for no effect and ±100 for the full control effect; nearly all actives have a fitted effect of over 60% in size
# Target sequence (Q9HBX9 whole entry, looked up): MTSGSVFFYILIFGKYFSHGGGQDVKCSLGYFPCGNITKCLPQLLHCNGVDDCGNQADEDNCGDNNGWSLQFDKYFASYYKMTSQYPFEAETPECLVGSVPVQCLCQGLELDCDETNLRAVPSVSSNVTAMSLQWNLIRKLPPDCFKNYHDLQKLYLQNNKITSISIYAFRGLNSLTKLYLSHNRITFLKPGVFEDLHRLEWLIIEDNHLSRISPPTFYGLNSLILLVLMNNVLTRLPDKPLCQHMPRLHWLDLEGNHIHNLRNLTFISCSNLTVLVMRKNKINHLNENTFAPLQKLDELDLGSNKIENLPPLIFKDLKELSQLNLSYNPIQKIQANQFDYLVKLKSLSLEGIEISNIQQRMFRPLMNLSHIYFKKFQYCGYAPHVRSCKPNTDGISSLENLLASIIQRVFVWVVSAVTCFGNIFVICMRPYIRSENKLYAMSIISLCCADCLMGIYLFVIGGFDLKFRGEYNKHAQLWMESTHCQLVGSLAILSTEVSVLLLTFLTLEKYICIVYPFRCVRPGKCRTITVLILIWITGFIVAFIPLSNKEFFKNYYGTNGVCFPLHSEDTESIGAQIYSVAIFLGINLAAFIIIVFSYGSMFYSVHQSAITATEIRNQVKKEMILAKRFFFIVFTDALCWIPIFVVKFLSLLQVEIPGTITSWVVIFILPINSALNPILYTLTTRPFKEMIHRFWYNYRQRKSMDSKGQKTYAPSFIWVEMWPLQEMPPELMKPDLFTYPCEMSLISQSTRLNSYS
#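 cAMP rise read by TR-FRET after 30 min, 37C compound exposure (up to 58 uM) in RXFP1-transfected HEK293 cells with Ro 20174 present. EC50 from Hill-equation fits, with 29 nM porcine relaxin as 100% and buffer as basal.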
# RXFP1 antagonist – blocks the human relaxin receptor RXFP1. activity change, negative = inhibition, % at 57.5 µM. Q9HBX9. hit rate 0.59% among 350,000. HEK293-RXFP1, relaxin-stimulated cAMP HTRF, 30 min; active compounds read low;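 active = activity change of -60% or lower, but not beyond a set lower limit; inconclusive = change between -60% and -40%, or beyond the set limit; inactive = change above -40%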; also: % is scaled to controls: 0 for no effect and ±100 for the full control effect
# The depositor's hits bear a star; i = inactive; ? = inconclusive; / = no result given; + = active, no number; [ ] = dose if it differs, or a comment.
SMILES,pAkt inh,gsp agonist,gsp antag,RXFP1 ag,RXFP1 antagonist
CCCC(=O)Nc1nc(C)c(C(C)=O)s1,i,?,13%,18µM*,9
O=C(NC1CCS(=O)(=O)C1)/C(=C/c1ccco1)NC(=O)c1ccccc1 (stereo unspecified),i,?,0%,-2%,-72*
O=C(NCCc1ccccc1)c1ccc2nc(-c3ccco3)c(-c3ccco3)nc2c1,i,13%,2%,2%,-6
COc1ccc(CCNc2ncnc3[nH]ncc23)cc1OC,i,0%[15.4 µM],1%,1%,-17
O=C1c2[nH]nc(-c3ccccc3O)c2C(c2ccc(Cl)cc2)N1Cc1ccco1 (stereo unspecified),/,/,/,0%,-111*
c1ccc2c(c1)CCc1ccccc1N2,/,/,/,/,-17
Cn1c(SCc2cccc([N+](=O)[O-])c2)nc2c(c1=O)SCC2,i,3%,35µM*,3%,10
O=C(Nc1ccc2c(c1)OCCO2)c1cnc2ccccn2c1=O,i,8.9µM*,-3%,/,14
O=C(Nc1ccc(-c2nc3cc(Cl)ccc3c(=O)o2)cc1)c1ccco1,i,7%[15.4 µM],13%,1%,-66*
Cc1ccc(Cn2c(CNC(=O)Cc3cccc([N+](=O)[O-])c3)nc3cccnc32)cc1,/,/,/,1%,5
Cc1ccc(NC(=O)CSc2ccccc2NC(=O)c2ccccc2Cl)cc1Cl,i,-17%,28µM*,2%,0
Cc1ccc(NC(=O)COc2ccc(/C=C3/SC(=Nc4ccccc4)N(Cc4cccnc4)C3=O)cc2)cc1,-106%*,?,4%,0%,-4
C[C@H](NC(=O)c1nc[nH]c1C(=O)NCc1ccccc1)C(=O)OCc1ccccc1,i,-41%,11µM*,-1%,/
CCC(Oc1ccccc1)C(=O)Nc1cc(-c2ccccc2F)nn1-c1ccccc1 (stereo unspecified),/,/,/,-3%,/
COCc1cc(C)nc2sc3c(c12)NC(c1ccc(O)cc1)N(c1ccc(OC)cc1)C3=O (stereo unspecified),/,/,/,5%,5
O=C(c1cc(O)c(O)c(O)c1)c1ccc(O)c(O)c1O,/,/,/,/,-14
O=C(Oc1ccc(-c2nccc(-c3ccccn3)n2)cc1)c1cccc(C(F)(F)F)c1,-96%*,7%,11%,1%,-10
COc1ccc(CC(=O)Nc2cccc(-c3nnc(-c4cccc(C)c4)o3)c2)cc1OC,i,16%,32µM*,0%,-20
CCc1nn2c(=O)cc(COC(=O)c3ccc(NC(=O)c4cccs4)cc3)nc2s1,/,/,/,3%,0
CC(C)(C)C(=O)Oc1ccc(S(=O)(=O)Nc2ccccc2C(=O)NCC(=O)O)cc1,/,/,/,/,12
Cc1cc(Nc2cccc(C(F)(F)F)c2)n2nc(C)nc2n1,i,2%,6%,1%,-3
Cc1cc(OCC(=O)N(Cc2ccc(N(C)C)cc2)CC2CCCO2)ccc1Cl (stereo unspecified),/,/,/,0%,-21
CC(C)(C)c1csc(NC(=O)c2ccccc2O)n1,i,-4%[15.4 µM],-23%,0%,-35
Cc1ccc(C2=NOC(=O)/C2=C\C=C\c2ccccc2)cc1,i,12%[15.4 µM],-11%,-2%,-108*
CCn1c(=O)c(CCC(=O)N2CCN(c3ccccn3)CC2)c(C)c2c(C)nn(-c3cccc(C)c3)c21,/,5%,6%,1%,-103*
SMILES,pAkt inh,gsp agonist,gsp antag,RXFP1 ag,RXFP1 antagonist
Cc1cc2c(c(=O)n1CCc1ccccc1)C(c1ccco1)C(C#N)=C(N)O2 (stereo unspecified),i,-30%,-13%,-1%,4
Cc1cccc(NC(=O)c2ccc3nc(CCc4ccccc4)oc3c2)c1C,/,/,/,2%,-26
CCOC(=O)c1[nH]c2c(c1Cc1ccccc1)C(=O)CC(c1ccc(C(C)(C)C)cc1)C2 (stereo unspecified),/,/,/,-1%,-64*
CNC(=O)CSc1nnc(-c2ccncc2)n1Cc1ccccc1,-112%*,-23%,-1%,1%,-6
O=C(CSc1nnc(-c2ccncc2)n1Cc1ccccc1)NCCc1ccccc1,i,-8%,-15%,0%,-33
Cc1ccc(SCC(=O)Nc2ccc(O)c(-c3nc4cc(C)ccc4o3)c2)cc1,/,/,/,10%,16
CC(C)(C)C1=Nn2c(nnc2-c2ccccn2)SC1,-111%*,1%,5%,0%,-6
CCOc1ccc(-c2nn(-c3ccccc3)cc2C2NC(=O)NC(C)=C2C(=O)OC(C)C)cc1 (stereo unspecified),/,/,/,1%,/
COc1cccc(C(=O)c2c[nH]c(C(=O)NCc3ccco3)c2)c1,-112%*,?,-13%,1%,-9
CCOCCCNC(=O)C(c1ccccc1)N(Cc1cccs1)C(=O)c1ccc(NC(C)=O)cc1 (stereo unspecified),/,/,/,-3%,-25
Cc1ccc2c(C)cc(=S)[nH]c2c1,i,22µM*,18%,28µM*,8
CS(=O)(=O)Nc1ccc(C2=NN(C(=O)c3ccccc3)C(c3cccs3)C2)cc1 (stereo unspecified),i,?,?,0%,1
O=C(/C=C\c1ccco1)NC(=S)Nc1ccccc1O,i,1%,-10%,-1%,8
C=CCn1c(SCC(=O)Nc2sccc2C(N)=O)nc2ccc(Cl)cc2c1=O,i,13%,-30%,0%,6
COc1cccc(CC2(CO)CCCN(Cc3ccc(C)s3)C2)c1 (stereo unspecified),i,13%[15.4 µM],5%,-1%,-78*
CCc1ccc(NC(=O)C2CCN(S(=O)(=O)c3c(C)noc3/C=C/c3cccs3)CC2)cc1,/,/,/,2%,2
COc1ccccc1NC(=O)N1CCCC(CNC(=O)c2ccccc2Cl)C1 (stereo unspecified),i,-4%,45µM*,1%,11
Cn1nc(-c2ccc(OCC(=O)Nc3ccccc3)cc2)c2ccccc2c1=O,/,25%,?,-2%,-20
O=C(COc1ccc(/C=N/NC(=O)C(=O)N2CCCCC2)cc1)Nc1ccccc1Cl,i,3%,-18%,-1%,-73*
CCOC(=O)C1=C(C)N(C2CCCCC2)C(=O)C1,-101%*,-1%,1%,1%,-13
Cc1noc(NS(=O)(=O)c2ccc(NC(=O)c3ccc(N4C(=O)c5ccccc5C4=O)cc3)cc2)c1C,i,-2%[15.4 µM],3%,5%,-33
CC1CCN(C(=O)CSc2ccc(-c3cccc([N+](=O)[O-])c3)nn2)CC1,i,9%[15.4 µM],28µM*,0%,-14
CSc1nc(C)cc(SCC(=O)Nc2ccccc2)n1,i,32µM*,?,2%,-9
CCN(c1ccccc1)c1nnc(NC(=O)Nc2ccc(Br)cc2)s1,/,/,/,-2%,3
NC(=O)c1ccc(Cc2ncc(C(F)(F)F)cc2Cl)s1,-106%*,-20%,3%,1%,0
